Assay outcomes (PubChem)
Sm TGR inh – blocks Schistosoma mansoni thioredoxin glutathione reductase. AID 485364. 360,000 tested, 3% active. Q962Y6. purified TGR, DTNB reduction, TNB absorbance 405 nm. Potency, µM (top dose mostly 114 µM), inactives show top-dose activity change, negative = inhibition, usual class: inhibitors; note: potency is the fitted concentration of half-maximal effect; % is set by controls: 0 for no effect and ±100 for the full control effect; nearly all actives have a fitted effect of over 60% in size
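TGR 20 nM + NADPH 100 uM (dispensed conc.), cpd preinc 15 min RT; start with NADPH (500 uM addition) then DTNB (15 mM addition). Kinetic TNB absorbance, 405 nm filter. Four-parameter Hill fit across titration.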
SARS PLP yeast – SARS-CoV PLP inhibition in yeast; S. cerevisiae expressing SARS-CoV PLpro, growth rescue; Potency, µM (titrated, usually from 32.9 µM), for inactives: at the top dose activity, positive = growth rescue, actives largely listed as activators; 330,000 tested, 0.19% active; AID 485353; calls by dose curve; note: potency is the fitted concentration of half-maximal effect; 0% is about no effect; nearly all actives have a fitted effect of over 55% in size
HCMV inh – inhibitors of human cytomegalovirus. 410,000 tested, 4.5% active. activity change, negative = inhibition, % at 57.5 µM. HFF cells, HCMV-luciferase reporter, 72 h; stronger effect = lower value; in the data active = activity change below about -60%; inconclusive = no clear call, values can overlap the other calls; inactive = above about -39%; note: % is set by controls: 0 for no effect and ±100 for the full control effect
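HFF cells seeded 16 h at 37C, treated with compounds, infected with luciferase-reporter HCMV at MOI 1 PFU/cell; luciferase read at 72 h post infection, normalized to buffer-only and Salinomycin controls.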
Pf growth 96h – P. falciparum growth inhibition at 96 hours; Potency, µM (series often up to 28.7 µM), without a hit: at the highest dose activity change, negative = inhibition, hits mostly inhibitors; P. falciparum luciferase reporter growth, 96 h; 320,000 tested, 6.9% active; note: potency is the fitted concentration of half-maximal effect; % is set by controls: 0 for no effect and ±100 for the full control effect
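Two parasite generations (96 h, 37 C, 5% CO2) of compound exposure in infected erythrocytes (0.05% parasitemia, 2% hematocrit). Luciferase-reporter P. falciparum; decreased luminescence indicates inhibited growth, aimed at apicoplast-acting delayed death.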
HCV inh – inhibitors of hepatitis C virus infection | Potency, µM (titrated, usually from 41.8 µM), for inactives: at the top dose activity change, negative = inhibition, hits mostly inhibitors | Huh7.5.1 HCVcc-Cre infection, luciferase reporter, 44 h | 340,000 tested, 3.4% active; note: potency is the fitted concentration of half-maximal effect; % is set by controls: 0 for no effect and ±100 for the full control effect
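Luciferase read-out (15 sec integration) after a 15 min room-temperature substrate step quantifies HCVcc-Cre infection. Cells, 1,000 per well, had compound added 4 h post-plating, then virus at ~0.5 moi, and were cultured 44 h.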
Pf growth 48h – P. falciparum growth inhibition at 48 hours (one generation); 310,000 tested, 5.9% active; Potency, µM (series often up to 28.7 µM), inactives show at the highest dose activity change, negative = inhibition, hits mostly inhibitors; P. falciparum luciferase growth in erythrocytes, 48 h; note: potency is the fitted concentration of half-maximal effect; % is set by controls: 0 for no effect and ±100 for the full control effect
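Firefly luciferase activity from engineered P. falciparum reports growth; inhibitors lower the luminescent signal. Cultures contained 2% hematocrit erythrocytes at 0.1% final parasitemia.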
Numbers without * were called inactive; ? = inconclusive; . = no result given; ! = repeats disagree; [ ] = dose if it differs, or a comment. Shown are actives, neighbours in structure and some others; about 15% of the full set was active somewhere. Unless noted, calls come from the whole dose curve; as a rule, active = well fitted curve in the direction sought with a large enough effect; inconclusive = small, poorly fitted or top-dose-only effect, or another doubt; inactive = no such curve, though single readings can be large; an effect the other way counts as inactive or inconclusive.

SMILES	Sm TGR inh	SARS PLP yeast	HCMV inh	Pf growth 96h	HCV inh	Pf growth 48h
O=c1cc(-c2ccc(Cl)cc2)[nH]c2ccccc12	6%	-1%	.	2.1µM*	-1%	1.5µM*
COc1ccc(CCNC(=O)CCS(=O)(=O)Cc2ccccc2C)cc1OC	6%	-1%	-9	31%	-2%	2%[0.00184 µM]
CN(C)C(CNC(=O)c1cc(S(=O)(=O)N2CCOCC2)ccc1F)c1cccs1 (stereo unspecified)	.	3%	-38	.	5%	.
CN(C)C(=O)c1ccc(NC(=O)c2cccc(S(=O)(=O)N3CCN(Cc4ccccc4)CC3)c2)cc1	.	.	18	.	?	.
O=C(CCS(=O)(=O)c1nc(-c2cccs2)cc(C(F)(F)F)n1)Nc1ccc(OC(F)(F)F)cc1	-6%	.	38	.	.	.
O=C1c2cccnc2C(Nc2ccc(Br)cc2Br)N1Cc1cccs1 (stereo unspecified)	-11%	0%	.	6.6µM*	.	?
Cc1cccc(C)c1NC(=O)CSc1nnc([C@@H]2CCCN2C(=O)OC(C)(C)C)o1	0%	-1%	3	-10%	19%	-5%
CCCCCc1c(C)nc(Nc2ccc(F)cc2)[nH]c1=O	3%	-5%	-70*	.	0%	?
Cc1ccc(CN2C(=O)c3oc4ccc(C)cc4c(=O)c3C2c2ccc(O)cc2)cc1 (stereo unspecified)	7%	.	10	.	.	.
CC(=O)NCCn1c(SCc2ccc(C)cc2C)nc2ccccc2c1=O	2%	-1%	-18	-81%	?	.
Cc1csc(CN(C)C(=O)CC2C(=O)NCCN2Cc2ccc(F)cc2Cl)n1 (stereo unspecified)	13µM*	2%	-32	75%	1%	2%
Cc1cc(=O)n2nc(N3CCC(C(=O)NC4CCCc5ccccc54)CC3)sc2n1 (stereo unspecified)	-7%	0%	-19	0.59µM*	-5%	?
CN1CCc2c(sc3nc(NN)n(Cc4ccccc4)c(=O)c23)C1	-31%	1%	?	2.1µM*	?	3.7µM*
OCCC1CN(CCCc2ccccc2)CCN1CCc1ccccc1 (stereo unspecified)	5%	-1%	27	10µM*	-14%	?
CN1CCC(OC(=O)c2ccccc2Cl)CC1	10%	-1%	-29	24%	3%	23%
COc1c(C)cc(C(O)c2ncc(-c3ccc4ccccc4c3)[nH]2)cc1C (stereo unspecified)	.	.	12	.	.	.
CC1=NOC(=O)/C1=C\c1ccc(-c2ccccc2Br)o1	?	-15%	-10	15µM*	-17%	5%
COC(=O)[C@H]1[C@H](CO)[C@H]2Cn3c(ccc(Br)c3=O)[C@@H]1N2C(=O)NC(C)C	.	.	-29	.	.	.
CC(C)(C)OC(=O)N1CCC(CNC(=O)c2ccc(F)cc2)CC1	-19%	2%	0	13%	0%	1.7µM*
CCS(=O)(=O)Nc1c(C(=O)OC)[nH]c2ccccc12	-14%	5%	36	.	0%	12%
CC(=O)c1ccc(OCCCC(=O)OCC(=O)N2CCN(c3ccccc3)CC2)cc1	11%[11.4 µM]	-3%	-13	9.3µM*	12%	.
O=C(Nc1ccc(S(=O)(=O)N2CCCC2)cc1)c1cnccn1	2%	-1%	-3	66%	?	-12%
COc1ccc(NC(=O)C(c2ccc(C)cc2)N(C)C(=O)/C=C\c2ccc3c(c2)OCO3)cc1 (stereo unspecified)	7%	.	-7	.	.	.
CC(C)NC(=O)c1onc(CSc2ccc(Cl)cc2)c1C(=O)NC(C)C	17%	-7%	3	3.3µM*	?	5.2µM*
CC(=O)c1ccc(OCCCC(=O)N2CCN(S(=O)(=O)c3ccc(C(C)C)cc3)CC2)cc1	6%	-3%	?	5.2µM*	10µM*	9.3µM*
SMILES	Sm TGR inh	SARS PLP yeast	HCMV inh	Pf growth 96h	HCV inh	Pf growth 48h
CCC1CN(C(=O)NCc2cccc(OC)c2)c2ccccc2O1 (stereo unspecified)	0%	-2%	-8	40%	?	-8%
Cc1ccc(C(c2nnnn2CCc2ccccc2)N2CCC(C)CC2)cc1 (stereo unspecified)	0%	-47%	?	1%	?	7.4µM*
COc1ccc(N2C(C(C)=O)=NN(c3ccccc3)C2c2cccs2)cc1 (stereo unspecified)	5%	?	-5	12µM*	.	.
CCOC(=O)c1c(-c2ccccc2)oc2cc(Br)c(OCc3ccccc3)cc12	0%	.	10	.	.	.
O=C(NCCc1ccc(O)c(Br)c1)c1ccc(Br)o1	.	.	-24	.	.	.
CCc1ccc(C2CC(c3ccc(C)cc3)Nc3nc(N)nn32)cc1 (stereo unspecified)	0%	-2%	8	11%	-3%	-4%
O=C(NCCc1ccccc1)C1CCC(CNS(=O)(=O)c2cccs2)CC1 (stereo unspecified)	-7%	0%	-27	?	7%	11%
COc1ccccc1NC(=O)c1ccc(-n2cccn2)c([N+](=O)[O-])c1	25µM*	-1%	-20	-3%	-23%	-11%
CCOc1ccccc1C1C(C#N)=C(N)Oc2cc(C)n(C)c(=O)c21 (stereo unspecified)	40µM*	5%	21	13%	38%	8%
O=C(NCCc1csc(-c2cccnc2)n1)c1c(F)cccc1F	29%	-1%	?	-1%	11µM*	-19%
COc1ccc2cc(-c3nnc(Nc4ccccc4)s3)c(=O)oc2c1	6%	.	5	.	.	.
Cc1ccc(C(=O)Nc2cc(S(=O)(=O)N3CCOCC3)ccc2N2CCCC2)cc1	-29%	2%	-2	-22%	-14%	?
CCOc1ccccc1-n1nnnc1SCC(=O)NC(=O)Cc1ccccc1	20µM*	-4%	-13	6%	7%	?
CCOC(=O)c1c(NC(=S)N2CCCCC2)sc2c1CCN(C(=O)OCC)C2	-17%	1%	-98*	?	-69%	?
COc1cccc2[nH]c3c(N4CCN(Cc5ccc6c(c5)OCO6)CC4)ncnc3c12	-16%	1%	?	10%	.	?
Cc1sc2nc(CN3CCC(C)CC3)nc(Cl)c2c1C	-19%	4%	21	16%	?	9%
CCCN(CCC)CC(O)Cn1cc(/C=C/C(=O)c2ccc(Br)cc2)c2ccccc21 (stereo unspecified)	23%	.	-14	.	.	.
